Results published in PubChem BioAssay (NCATS).
Records with an inconclusive call do not appear. A number with no mark means an inactive call. Active and inactive are the calls of the source. Calls follow the shape of the dose curve; as a rule, active = well fitted curve in the direction sought with a large enough effect; inconclusive = small, poorly fitted or top-dose-only effect, or another doubt; inactive = no such curve, though single readings can be large; an effect the other way counts as inactive or inconclusive.

Experiments:
[1] = target: Tyrosyl-DNA phosphodiesterase 1 (Homo sapiens) (UniProt Q9NUW8); assay: Confirmation Assay for Inhibitors of Tyrosyl-DNA Phosphodiesterase (TDP1) (AID 489007); details: recombinant human TDP1 enzymatic activity, dose-response; also: potency is read from the fitted curve at half-maximal effect; nearly all actives have a fitted effect of over 40% in size
Outline: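 Compounds are preincubated 15 min at room temperature with 1 nM recombinant human Tdp1. The reaction starts on adding 15 nM FITC-phosphotyrosine DNA substrate, runs 5 min, and is detected by AlphaScreen beads after 10 min.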

[2] = target: ATP-dependent 6-phosphofructokinase (Trypanosoma brucei brucei) (UniProt O15648); assay: qHTS Assay to Find Inhibitors of T. brucei phosphofructokinase: hit validation (AID 492961);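 also: luminescence reports ADP formed as PFK phosphorylates fructose-6-phosphate with ATP; % is scaled to controls: 0 for no effect and ±100 for the full control effect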; details: T. brucei PFK, ADP-Glo luminescence; series mostly up to 51.4 µM
Outline: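 PFK 1.25 nM, F6P 0.5 mM, ATP 0.1 mM, MgCl2 5 mM, 0.1 M TEA pH 8.0, Tween20 0.01%, BSA 0.1%; 45 min RT. ADP-Glo two-step detection, luminescence. qHTS titration; curve fitting with curve-class categorization.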

[3] = qHTS profiling for inhibitors of Plasmodium falciparum proliferation (AID 504749);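 also: 0% = DMSO vehicle and full inhibition = artemisinin control; nearly all actives have a fitted effect of over 60% in size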; details: P. falciparum in erythrocytes, SYBR Green DNA, 72 h, at 28.7 µM (top of the series)
Outline: (§1)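 Quantitative HTS: compounds pinned into medium, infected erythrocytes added (0.3% parasitemia, 2.5% hematocrit), 72 h culture at 37 C under 5% CO2. Saponin/Triton lysis with SYBR Green I, overnight RT, then fluorescence read.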

3D7 = assay: as above; details: P. falciparum in erythrocytes, SYBR Green DNA, 72 h; series mostly up to 28.7 µM
Outline: as §1

7G8 = assay: as above; details: P. falciparum in erythrocytes, SYBR Green DNA, 72 h; series mostly up to 28.7 µM
Outline: as §1

AS120 = assay: as above; details: P. falciparum in erythrocytes, SYBR Green DNA, 72 h; series mostly up to 28.7 µM
Outline: as §1

ATS189 = assay: as above; details: P. falciparum in erythrocytes, SYBR Green DNA, 72 h; series mostly up to 28.7 µM
Outline: as §1

CP185 = assay: as above; details: P. falciparum in erythrocytes, SYBR Green DNA, 72 h; series mostly up to 28.7 µM
Outline: as §1

CP191 = assay: as above; details: P. falciparum in erythrocytes, SYBR Green DNA, 72 h; series mostly up to 28.7 µM
Outline: as §1

CP192 = assay: as above; details: P. falciparum in erythrocytes, SYBR Green DNA, 72 h; series mostly up to 28.7 µM
Outline: as §1

CP194 = assay: as above; details: P. falciparum in erythrocytes, SYBR Green DNA, 72 h; series mostly up to 28.7 µM
Outline: as §1

CP201 = assay: as above; details: P. falciparum in erythrocytes, SYBR Green DNA, 72 h; series mostly up to 28.7 µM
Outline: as §1

CP203 = assay: as above; details: P. falciparum in erythrocytes, SYBR Green DNA, 72 h; series mostly up to 28.7 µM
Outline: as §1

CP247 = assay: as above; details: P. falciparum in erythrocytes, SYBR Green DNA, 72 h; series mostly up to 28.7 µM
Outline: as §1

CP286 = assay: as above; details: P. falciparum in erythrocytes, SYBR Green DNA, 72 h; series mostly up to 28.7 µM
Outline: as §1

CP291 = assay: as above; details: P. falciparum in erythrocytes, SYBR Green DNA, 72 h; series mostly up to 28.7 µM
Outline: as §1

P94_40 = assay: as above; details: P. falciparum in erythrocytes, SYBR Green DNA, 72 h; series mostly up to 28.7 µM
Outline: as §1

PC49 = assay: as above; details: P. falciparum in erythrocytes, SYBR Green DNA, 72 h; series mostly up to 28.7 µM
Outline: as §1

TAB109 = assay: as above; details: P. falciparum in erythrocytes, SYBR Green DNA, 72 h; series mostly up to 28.7 µM
Outline: as §1

TAB113 = assay: as above; details: P. falciparum in erythrocytes, SYBR Green DNA, 72 h; series mostly up to 28.7 µM
Outline: as §1

Chain of Tyrosyl-DNA phosphodiesterase 1 (Homo sapiens) (Q9NUW8 whole entry, looked up): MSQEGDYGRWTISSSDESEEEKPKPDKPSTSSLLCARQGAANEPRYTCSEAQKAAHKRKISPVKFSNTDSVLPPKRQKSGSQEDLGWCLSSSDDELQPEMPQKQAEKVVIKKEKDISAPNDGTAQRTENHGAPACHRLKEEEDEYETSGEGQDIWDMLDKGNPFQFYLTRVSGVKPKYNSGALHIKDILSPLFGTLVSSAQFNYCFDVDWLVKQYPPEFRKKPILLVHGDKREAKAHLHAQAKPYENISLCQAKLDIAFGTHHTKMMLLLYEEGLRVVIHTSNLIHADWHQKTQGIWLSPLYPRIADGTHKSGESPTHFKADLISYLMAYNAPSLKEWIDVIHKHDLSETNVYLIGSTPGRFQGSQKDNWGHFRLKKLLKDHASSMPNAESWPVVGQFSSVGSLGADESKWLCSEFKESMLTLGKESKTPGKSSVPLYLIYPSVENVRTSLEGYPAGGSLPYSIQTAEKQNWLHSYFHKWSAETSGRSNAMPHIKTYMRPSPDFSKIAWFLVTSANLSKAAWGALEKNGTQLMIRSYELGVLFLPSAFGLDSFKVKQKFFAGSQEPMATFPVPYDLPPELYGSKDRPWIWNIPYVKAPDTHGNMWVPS
Chain of ATP-dependent 6-phosphofructokinase (Trypanosoma brucei brucei) (O15648 whole entry, looked up): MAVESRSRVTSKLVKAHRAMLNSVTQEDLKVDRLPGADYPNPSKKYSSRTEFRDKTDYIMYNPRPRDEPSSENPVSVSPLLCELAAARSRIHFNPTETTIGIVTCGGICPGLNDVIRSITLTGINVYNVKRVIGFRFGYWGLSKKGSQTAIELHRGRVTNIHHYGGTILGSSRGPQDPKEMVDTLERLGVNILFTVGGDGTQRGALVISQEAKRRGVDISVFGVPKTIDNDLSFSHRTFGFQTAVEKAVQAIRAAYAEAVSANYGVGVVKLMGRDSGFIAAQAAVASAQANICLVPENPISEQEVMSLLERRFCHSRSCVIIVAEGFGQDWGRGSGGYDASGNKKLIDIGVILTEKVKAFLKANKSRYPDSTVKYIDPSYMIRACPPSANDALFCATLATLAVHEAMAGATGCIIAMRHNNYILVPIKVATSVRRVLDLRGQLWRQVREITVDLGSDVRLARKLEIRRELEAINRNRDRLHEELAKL

Question: For `CC(=O)c1ccc(NC(=O)c2noc3c2CCC3)cc1`, which Potency [1] is on record?
Answer: 50.1 µM (active)

Question: With `Oc1ccc(/C=N/N2CCOCC2)c(O)c1O` as the compound, how does the Potency [1] read?
Answer: 100 µM (active)

Question: For `O=C(N/N=C/c1cccc(Br)c1)c1ccc(Br)cc1`, which Potency [1] is on record?
Answer: 50.1 µM (active)

Question: With `CCN(CC)C(=O)COc1ccc2oc(-c3ccco3)cc(=O)c2c1` as the compound, how does the Potency [1] read?
Answer: 112 µM (active)

Question: With `Cc1ccc(/C=C2/C(=O)c3ccc(C(=O)O)cc3C2=O)o1` as the compound, how does the Potency [1] read?
Answer: 14.1 µM (active)

Question: Which Potency [1] does the source give for `COc1ccc2cc(C(=O)Nc3ccccc3)sc(=O)c2c1OC` here?
Answer: 56.2 µM (active)

Question: With `O=C(O)C1CC=CCC1C(=O)Nc1ccccc1` (configuration not stated) as the compound, how does the Potency [1] read?
Answer: 14.1 µM (active)

Question: With `CCN(CC)C(=O)CC(c1ccc(OC)cc1)c1c(OC)cc(OC)c2c(-c3ccccc3)cc(=O)oc12` (configuration not stated) as the compound, how does the Potency [1] read?
Answer: 2.24 µM (active)

Question: For `Cc1ccc(C(=O)O)cc1-n1c(C)cc(C=O)c1C`, which Potency [1] is on record?
Answer: 15.8 µM (active)

Question: Which Potency [1] does the source give for `Cc1ccccc1NC(=O)CN1C(=O)S/C(=C\c2cccn2-c2cccc(C(=O)O)c2)C1=O` here?
Answer: 14.1 µM (active)

Question: For `Nc1ccc2c(c1Cl)C(=O)c1ccc(N)c(Cl)c1C2=O`, which Potency [1] is on record?
Answer: 3.55 µM (active)

Question: Which Potency [1] does the source give for `COc1ccc(-c2nc3c(c(SCC(=O)Nc4ccc(C(=O)O)cc4)n2)Cc2ccccc2O3)cc1` here?
Answer: 1.62 µM (active)

Question: With `CCCCCc1nnc(NC(=O)Cc2cccs2)s1` as the compound, how does the Potency [1] read?
Answer: 25.1 µM (active)

Question: Which Potency [1] does the source give for `COc1ccc2nc(N3CCCCC3)c(C#N)cc2c1` here?
Answer: 31.6 µM (active)

Question: With `CC1CCC(C(C)C)C(O)C1` (configuration not stated) as the compound, how does the Potency [2] read?
Answer: inactive

Question: And the activity, negative = inhibition ([3]; parasite line A)?
Answer: 7.33%

Question: And the activity, negative = inhibition ([3]; parasite line B)?
Answer: 4.66%

Question: And the Potency (3D7)?
Answer: inactive

Question: What about the Potency (7G8) of the same compound?
Answer: inactive

Question: And the Potency (AS120)?
Answer: inactive

Question: What about the Potency (ATS189) of the same compound?
Answer: inactive

Question: What about the Potency (CP185) of the same compound?
Answer: inactive

Question: And the Potency (CP191)?
Answer: inactive

Question: What about the Potency (CP192) of the same compound?
Answer: inactive

Question: What about the Potency (CP194) of the same compound?
Answer: inactive

Question: And the Potency (CP201)?
Answer: inactive

Question: And the Potency (CP203)?
Answer: inactive

Question: And the Potency (CP247)?
Answer: inactive

Question: And the Potency (CP286)?
Answer: inactive

Question: What about the Potency (CP291) of the same compound?
Answer: inactive

Question: And the Potency (P94_40)?
Answer: inactive

Question: What about the Potency (PC49) of the same compound?
Answer: inactive

Question: What about the Potency (TAB109) of the same compound?
Answer: inactive

Question: What about the Potency (TAB113) of the same compound?
Answer: inactive

Question: Which Potency [1] does the source give for `Cc1ccc(CN2C(=O)N/C(=C/c3ccc(-c4ccc(C(=O)O)cc4)o3)C2=O)cc1` here?
Answer: 12.6 µM (active)

Question: For `CO/N=C(/C(=O)NC1C(=O)N2C(C(=O)O)=C(COC(N)=O)CSC12)c1ccco1` (configuration not stated), which Potency [1] is on record?
Answer: 6.31 µM (active)

Question: For `O=C1NN(c2ccccc2)C(=O)/C1=C/c1ccc(-c2ccc(Cl)c(C(=O)O)c2)o1`, which Potency [1] is on record?
Answer: 7.08 µM (active)

Question: With `CCc1nnc(NC(=O)c2sc3nc4c(cc3c2N)CCCCCC4)s1` as the compound, how does the Potency [1] read?
Answer: 112 µM (active)

Question: For `Nc1ccc(N)c(C(=O)O)c1`, which Potency [1] is on record?
Answer: 0.199 µM (active)

Question: Which Potency [1] does the source give for `O=C(CSc1nc2ccccc2[nH]1)NC1CCCC1` here?
Answer: 14.1 µM (active)

Question: For `O=C(O)c1ccc(/C=C/c2nc3sc4c(c3c(=O)[nH]2)CCC4)cc1`, which Potency [1] is on record?
Answer: 112 µM (active)

Question: With `OC[C@@H]1[C@@H](c2ccc(Cl)cc2)C(c2cccc(Cl)c2)=NN1c1ccccc1` as the compound, how does the Potency [1] read?
Answer: 50.1 µM (active)
